# Measurements published in the supplement of paper PMC11001985.
# Values without a mark were called inactive.
# Compound: C#CCNC(=O)CCSSCCC(=O)NCCc1ccc(C=O)c(C=O)c1
# Test: lysine labeling ratio R10:1 (500 µM / 50 µM probe), SILAC-ABPP in living cells; higher = lower intrinsic lysine reactivity toward the probe, active = 2 or less
# Conditions: HeLa; probe concentrations 500 vs 50 µM
# Summary of the method: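 Each lysine carries an R value: the filtered median of MS1 peptide ratios of high probe to low probe, with the median then taken over forward and reverse replicates. These came from living SILAC light and heavy HeLa cells in PBS at room temperature labelled with an alkyne-tagged, disulfide-linked lysine probe at 500 µM or 50 µM, in forward and reverse swaps. The lysates were mixed, clicked to biotin-azide, trypsin-digested, captured on neutravidin, released by DTT, alkylated and run by LC-MS/MS on a TIMS-TOF Pro. The highest value allowed is 20.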
# UniProt P56199, sequence (P56199 whole entry): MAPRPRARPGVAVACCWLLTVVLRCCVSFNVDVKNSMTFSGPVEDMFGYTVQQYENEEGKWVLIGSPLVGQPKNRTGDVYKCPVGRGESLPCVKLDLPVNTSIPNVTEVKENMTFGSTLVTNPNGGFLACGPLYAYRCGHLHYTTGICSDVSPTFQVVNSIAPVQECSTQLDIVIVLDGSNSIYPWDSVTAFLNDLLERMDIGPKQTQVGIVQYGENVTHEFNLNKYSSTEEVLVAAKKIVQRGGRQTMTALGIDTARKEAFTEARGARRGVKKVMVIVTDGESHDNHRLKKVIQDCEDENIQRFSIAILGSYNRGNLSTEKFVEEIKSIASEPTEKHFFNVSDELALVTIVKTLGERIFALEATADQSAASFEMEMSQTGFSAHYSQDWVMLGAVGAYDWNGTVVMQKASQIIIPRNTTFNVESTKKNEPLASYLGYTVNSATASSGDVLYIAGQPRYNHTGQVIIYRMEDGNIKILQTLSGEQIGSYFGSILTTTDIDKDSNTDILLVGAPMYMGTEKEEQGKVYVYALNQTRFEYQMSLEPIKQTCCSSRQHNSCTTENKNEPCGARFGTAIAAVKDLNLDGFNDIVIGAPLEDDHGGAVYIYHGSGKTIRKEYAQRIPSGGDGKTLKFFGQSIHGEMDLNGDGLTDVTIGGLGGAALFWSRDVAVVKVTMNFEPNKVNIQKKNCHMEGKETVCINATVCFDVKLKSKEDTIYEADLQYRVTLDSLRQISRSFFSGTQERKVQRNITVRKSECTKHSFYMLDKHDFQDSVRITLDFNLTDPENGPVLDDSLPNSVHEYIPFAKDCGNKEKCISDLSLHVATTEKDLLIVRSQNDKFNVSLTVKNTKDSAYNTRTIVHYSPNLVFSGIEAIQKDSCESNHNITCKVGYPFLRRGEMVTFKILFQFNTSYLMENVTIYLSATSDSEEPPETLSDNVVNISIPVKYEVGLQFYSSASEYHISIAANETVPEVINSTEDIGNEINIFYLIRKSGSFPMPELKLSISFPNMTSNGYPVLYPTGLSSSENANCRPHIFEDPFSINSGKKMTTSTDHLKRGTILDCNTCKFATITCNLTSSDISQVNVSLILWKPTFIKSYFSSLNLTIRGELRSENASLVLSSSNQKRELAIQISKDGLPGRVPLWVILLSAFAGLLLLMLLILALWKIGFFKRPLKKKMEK
# UniProt P21589, sequence (P21589 whole entry): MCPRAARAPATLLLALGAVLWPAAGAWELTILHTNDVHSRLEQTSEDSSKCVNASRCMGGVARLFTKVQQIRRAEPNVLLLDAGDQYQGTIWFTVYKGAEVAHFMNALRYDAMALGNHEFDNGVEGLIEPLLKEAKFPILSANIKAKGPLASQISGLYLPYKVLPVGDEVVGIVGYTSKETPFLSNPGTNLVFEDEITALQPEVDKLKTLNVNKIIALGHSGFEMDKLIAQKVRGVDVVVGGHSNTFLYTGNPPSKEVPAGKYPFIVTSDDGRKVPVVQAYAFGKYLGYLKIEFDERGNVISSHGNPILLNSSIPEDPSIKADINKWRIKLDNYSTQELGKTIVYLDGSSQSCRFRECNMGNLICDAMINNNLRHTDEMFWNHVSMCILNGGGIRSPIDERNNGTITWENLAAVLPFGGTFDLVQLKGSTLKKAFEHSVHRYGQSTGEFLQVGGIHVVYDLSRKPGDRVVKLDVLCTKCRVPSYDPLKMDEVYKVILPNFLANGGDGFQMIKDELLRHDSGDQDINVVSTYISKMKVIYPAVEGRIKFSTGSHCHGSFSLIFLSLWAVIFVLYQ
# UniProt Q562R1, sequence (Q562R1 whole entry): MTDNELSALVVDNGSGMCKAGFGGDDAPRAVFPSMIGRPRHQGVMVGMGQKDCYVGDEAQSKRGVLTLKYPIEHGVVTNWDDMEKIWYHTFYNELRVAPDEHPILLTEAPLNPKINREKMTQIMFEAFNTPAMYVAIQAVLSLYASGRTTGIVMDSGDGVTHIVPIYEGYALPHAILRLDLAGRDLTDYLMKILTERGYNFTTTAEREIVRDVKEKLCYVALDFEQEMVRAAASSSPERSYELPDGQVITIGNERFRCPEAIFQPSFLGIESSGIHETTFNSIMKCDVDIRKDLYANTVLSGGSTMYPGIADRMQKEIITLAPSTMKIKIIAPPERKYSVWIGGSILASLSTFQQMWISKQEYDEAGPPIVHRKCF
# UniProt Q9Y4D7, sequence (Q9Y4D7 whole entry): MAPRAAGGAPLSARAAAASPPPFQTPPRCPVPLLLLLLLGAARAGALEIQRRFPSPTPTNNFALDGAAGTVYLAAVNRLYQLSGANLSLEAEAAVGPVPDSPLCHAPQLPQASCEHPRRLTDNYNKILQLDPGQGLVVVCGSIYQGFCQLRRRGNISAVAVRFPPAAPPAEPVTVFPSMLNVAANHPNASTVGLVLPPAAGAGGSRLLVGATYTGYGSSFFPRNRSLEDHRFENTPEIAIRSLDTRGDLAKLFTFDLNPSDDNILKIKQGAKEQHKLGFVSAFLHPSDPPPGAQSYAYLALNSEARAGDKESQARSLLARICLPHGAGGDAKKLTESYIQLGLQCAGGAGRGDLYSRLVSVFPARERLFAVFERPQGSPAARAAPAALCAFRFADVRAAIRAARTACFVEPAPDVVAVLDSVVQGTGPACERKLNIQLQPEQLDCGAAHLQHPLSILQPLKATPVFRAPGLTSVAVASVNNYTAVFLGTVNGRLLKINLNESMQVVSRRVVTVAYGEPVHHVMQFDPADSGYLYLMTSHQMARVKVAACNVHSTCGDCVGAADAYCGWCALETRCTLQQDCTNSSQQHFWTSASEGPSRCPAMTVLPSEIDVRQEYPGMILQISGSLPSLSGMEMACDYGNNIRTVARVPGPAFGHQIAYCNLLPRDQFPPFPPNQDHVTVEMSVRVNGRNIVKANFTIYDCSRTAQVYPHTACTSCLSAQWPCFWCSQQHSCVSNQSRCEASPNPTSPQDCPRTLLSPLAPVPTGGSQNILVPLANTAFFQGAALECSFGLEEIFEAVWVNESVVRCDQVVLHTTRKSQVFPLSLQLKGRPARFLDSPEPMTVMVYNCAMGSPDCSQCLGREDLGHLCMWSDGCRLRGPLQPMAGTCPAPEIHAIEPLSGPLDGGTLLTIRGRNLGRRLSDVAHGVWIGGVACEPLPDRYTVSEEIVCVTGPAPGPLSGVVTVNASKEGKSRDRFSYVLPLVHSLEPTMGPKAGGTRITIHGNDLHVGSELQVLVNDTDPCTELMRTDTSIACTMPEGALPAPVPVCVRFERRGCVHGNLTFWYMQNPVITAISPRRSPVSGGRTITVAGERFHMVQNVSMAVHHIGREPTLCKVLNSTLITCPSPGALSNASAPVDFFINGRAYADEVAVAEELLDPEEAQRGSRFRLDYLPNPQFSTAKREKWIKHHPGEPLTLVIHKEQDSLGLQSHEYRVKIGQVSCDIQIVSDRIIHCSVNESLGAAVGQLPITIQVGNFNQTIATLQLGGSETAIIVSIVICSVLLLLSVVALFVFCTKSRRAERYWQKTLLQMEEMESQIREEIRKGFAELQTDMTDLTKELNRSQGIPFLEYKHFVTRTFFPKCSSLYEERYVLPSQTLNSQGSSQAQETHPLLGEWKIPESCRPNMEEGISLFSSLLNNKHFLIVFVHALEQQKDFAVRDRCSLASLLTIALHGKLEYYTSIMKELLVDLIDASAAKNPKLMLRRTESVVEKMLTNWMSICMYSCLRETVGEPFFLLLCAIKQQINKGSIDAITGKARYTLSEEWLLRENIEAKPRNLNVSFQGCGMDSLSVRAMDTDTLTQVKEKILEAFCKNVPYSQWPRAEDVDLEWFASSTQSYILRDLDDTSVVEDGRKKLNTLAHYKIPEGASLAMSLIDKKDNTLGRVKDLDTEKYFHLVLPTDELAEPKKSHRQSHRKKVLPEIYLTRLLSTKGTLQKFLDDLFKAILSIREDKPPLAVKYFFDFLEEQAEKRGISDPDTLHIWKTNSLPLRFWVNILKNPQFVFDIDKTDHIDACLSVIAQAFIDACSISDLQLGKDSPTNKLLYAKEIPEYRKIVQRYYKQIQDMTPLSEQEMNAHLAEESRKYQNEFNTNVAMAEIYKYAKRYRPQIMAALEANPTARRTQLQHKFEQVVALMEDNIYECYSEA
# UniProt P21796, sequence (P21796 whole entry): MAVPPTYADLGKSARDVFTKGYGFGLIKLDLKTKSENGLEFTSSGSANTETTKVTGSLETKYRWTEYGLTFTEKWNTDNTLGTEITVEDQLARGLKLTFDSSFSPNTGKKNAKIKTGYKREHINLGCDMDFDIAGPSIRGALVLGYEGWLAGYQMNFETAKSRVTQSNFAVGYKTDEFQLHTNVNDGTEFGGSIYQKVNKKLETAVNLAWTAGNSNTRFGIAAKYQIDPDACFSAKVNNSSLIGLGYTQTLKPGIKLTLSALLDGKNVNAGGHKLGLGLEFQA
# UniProt Q02790, sequence (Q02790 whole entry): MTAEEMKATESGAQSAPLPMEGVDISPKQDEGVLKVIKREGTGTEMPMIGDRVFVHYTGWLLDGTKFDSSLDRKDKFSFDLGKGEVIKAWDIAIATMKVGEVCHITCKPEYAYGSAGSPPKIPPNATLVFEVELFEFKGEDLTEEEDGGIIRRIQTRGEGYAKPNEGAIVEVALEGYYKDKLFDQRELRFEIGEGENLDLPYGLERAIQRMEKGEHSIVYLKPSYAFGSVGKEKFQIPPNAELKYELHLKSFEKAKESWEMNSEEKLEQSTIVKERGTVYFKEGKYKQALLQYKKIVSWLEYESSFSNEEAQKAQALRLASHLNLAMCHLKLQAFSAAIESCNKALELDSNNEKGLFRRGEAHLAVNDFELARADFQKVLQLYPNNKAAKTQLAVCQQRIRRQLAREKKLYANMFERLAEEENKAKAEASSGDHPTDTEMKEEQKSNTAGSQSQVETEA
# UniProt O43633, sequence (O43633 whole entry): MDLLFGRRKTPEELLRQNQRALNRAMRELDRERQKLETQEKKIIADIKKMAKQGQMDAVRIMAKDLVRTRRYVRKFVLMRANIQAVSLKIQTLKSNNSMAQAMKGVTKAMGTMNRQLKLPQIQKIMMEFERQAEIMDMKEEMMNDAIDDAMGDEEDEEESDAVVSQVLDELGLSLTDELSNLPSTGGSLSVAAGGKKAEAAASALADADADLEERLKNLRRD
row,Target,lysine labeling ratio R10:1
1,ACTBL2 (lysine site: K114) (UniProt Q562R1),1.15 (active)
2,PLOD3 (lysine site: K89) (UniProt O60568),5.28
3,ITGB5 (lysine site: K519) (UniProt P18084),0.882 (active)
4,RPS3 (lysine site: K75) (UniProt P23396),2.68
5,ITGA1 (lysine site: K259) (UniProt P56199),4.65
6,TGFBI (lysine site: K53) (UniProt Q15582),1.28 (active)
7,CHMP2A (lysine site: K64) (UniProt O43633),5.72
8,VDAC1 (lysine site: K274) (UniProt P21796),0.919 (active)
9,ITGA1 (lysine site: K849) (UniProt P56199),0.921 (active)
10,IQGAP1 (lysine site: K104) (UniProt P46940),2.32
11,UniProt P61106 (lysine site: K193),3.57
12,FRAS1 (lysine site: K3209) (UniProt Q86XX4),2.67
13,ITGA3 (lysine site: K161) (UniProt P26006),5.16
14,UniProt Q8WXI7 (lysine site: K13985),7.69
15,PLXND1 (lysine site: K1182) (UniProt Q9Y4D7),0.824 (active)
16,UniProt P21589 (lysine site: K232),1.92 (active)
17,FKBP4 (lysine site: K390) (UniProt Q02790),3.84
